A selection: hits, their analogues and other compounds. The true share with any hit is near 18%.
RORgamma inh: blocks mouse ROR gamma transcriptional activity | P51450 | Drosophila S2 Gal4-RORgamma UAS-luciferase reporter, 20 h | Potency, µM (series often up to 53.6 µM), for the others: at the top dose activity change, negative = inhibition, usual class: inhibitors | 310,000 tested, 5.4% active | AID 2551; note: potency is the fitted concentration of half-maximal effect; nearly all actives have a fitted effect of over 60% in size
Target sequence (P51450 whole entry, looked up, the tested form may be a part): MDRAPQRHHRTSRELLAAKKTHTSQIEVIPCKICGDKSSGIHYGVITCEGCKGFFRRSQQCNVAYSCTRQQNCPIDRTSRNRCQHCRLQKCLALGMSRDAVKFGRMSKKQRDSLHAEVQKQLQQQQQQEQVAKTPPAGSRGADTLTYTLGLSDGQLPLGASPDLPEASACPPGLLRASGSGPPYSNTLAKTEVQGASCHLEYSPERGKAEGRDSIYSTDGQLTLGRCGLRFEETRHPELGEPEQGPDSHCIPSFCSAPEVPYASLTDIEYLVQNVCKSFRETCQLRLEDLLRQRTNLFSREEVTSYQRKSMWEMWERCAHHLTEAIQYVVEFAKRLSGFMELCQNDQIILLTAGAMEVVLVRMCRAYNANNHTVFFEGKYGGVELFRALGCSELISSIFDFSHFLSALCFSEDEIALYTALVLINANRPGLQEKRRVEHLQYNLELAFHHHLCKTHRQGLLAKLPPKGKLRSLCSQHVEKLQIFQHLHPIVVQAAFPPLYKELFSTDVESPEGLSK
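Stable Schneider cell line, Gal4 DNA-binding domain fused to ROR gamma, UAS-luciferase. Cmpd 1 hr RT → CuSO4 700 uM final → 20 hr RT → luciferase reagent 10 min → luminescence.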
VP16 counter: counter-screen for ROR gamma inhibitors: Gal4-VP16 reporter; AID 2546; Drosophila S2 Gal4-VP16 UAS-luciferase, luminescence, 20 h; 310,000 tested, 3.5% active; Potency, µM (top dose mostly 53.6 µM), for the others: at the top dose activity, negative = inhibition, usual class: inhibitors;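 note: Gal4-VP16 expression switched on by copper sulfate through the metallothionein promoter; potency is the fitted concentration of half-maximal effect; nearly all actives have a fitted effect of over 50% in size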
DT40 TDP1 no CPT: qHTS for Inhibitors of human tyrosyl-DNA phosphodiesterase 1 (TDP1): qHTS in cells in absence of CPT; 420,000 tested, 15% active; Potency, µM (series often up to 46.2 µM), without a hit: at the highest dose activity change, negative = growth inhibition, hits mostly inhibitors; DT40 Tdp1-/- hTDP1 cells, no CPT, ATP luminescence, 48 h; note: potency is the fitted concentration of half-maximal effect; nearly all actives have a fitted effect of over 55% in size
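A cellular qHTS used chicken DT40 cells lacking endogenous Tdp1 but carrying stably transfected human TDP1. Compounds were applied without camptothecin, and cell growth kinetics were judged by ATP-dependent luminescence after ≥48 hr.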
LDHA block: LDHA (human) enzyme inhibition | AID 1347041 | 480,000 tested, 0.15% active | activity change, % (values are at about 110 or 230 µM) | purified LDHA, NADH/diaphorase-resazurin fluorescence; hits give low values; in the data active = activity change below about -30%; inconclusive = mostly about -25% to -30%;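 note: plate controls were DMSO wells for no effect and wells without enzyme for full effect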
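Remaining NADH was detected by diaphorase (0.133 mg/mL) converting 37 µM resazurin to fluorescent resorufin, read at 0 and 20 minutes. The preceding 5-minute room-temperature reaction used 2 nM LDHA, 0.2 mM sodium pyruvate and 0.06 mM NADH at pH 7.4.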
IL1B secr inh: blocks inflammasome-driven IL-1 beta release. 360,000 tested, 4.7% active. AID 743279. THP-1 LPS/ATP IL-1B secretion, AlphaLISA, 16 h; hits give low values. activity change, % at 57.5 µM; in the data active = activity change below about -50%; inconclusive = mostly about -30% to -49%
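Secreted IL-1B measured by AlphaLISA bead assay after 16 h compound exposure of THP-1 cells; compounds (final up to 57.5 uM) added 1 h before LPS (250 ng/mL) and ATP (1.25 mM) stimulation; lower signal means less secretion.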
TDP1 cell CPT: growth inhibition of DT40 Tdp1-/-;hTDP1 cells with camptothecin (screen for TDP1 inhibitors). chicken DT40 Tdp1-/-;hTDP1 cells + 20 nM CPT, ATP luminescence, 48 h. Potency, µM (top dose mostly 46.2 µM), for the others: at the highest dose activity change, negative = growth inhibition, usual class: inhibitors. 420,000 tested, 12% active; note: potency is the fitted concentration of half-maximal effect; nearly all actives have a fitted effect of over 55% in size
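Cell growth measured by CellTiter-Glo luminescence after a minimum 48 h, 37 C compound exposure with 20 nM CPT in Tdp1-knockout DT40 cells stably expressing hTDP1, seeded 400/well; qHTS titration format.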
* hit, by the source's call. Unless noted, calls come from the whole dose curve; as a rule, active = well fitted curve in the direction sought with a large enough effect; inconclusive = small, poorly fitted or top-dose-only effect, or another doubt; inactive = no such curve, though single readings can be large; an effect the other way counts as inactive or inconclusive. Unless noted, % is set by controls: 0 for no effect and ±100 for the full control effect.

For CCn1nccc1-c1cc(C(=O)O)c2ccc(C)c(C)c2n1 the results were LDHA block -5.
O=C(CSc1ccc(Cl)cc1)Nc1ccc2c(c1)OCCCO2 was read as LDHA block 4.
For O=C(O)C(c1ccc(Cl)cc1)c1ccc(Cl)cc1 the results were LDHA block 5.
Screening Cc1ccc(C(=O)Nc2ccc3c(c2)N(C)C(=O)c2ccccc2S3)cc1F returned DT40 TDP1 no CPT 0.82µM*, LDHA block -4 and TDP1 cell CPT 1µM*.
Screening CCCCN(Cc1ccccc1)S(=O)(=O)c1cc(Br)cc2c1N(C(C)=O)CC2 returned DT40 TDP1 no CPT inconclusive, LDHA block -3 and TDP1 cell CPT inconclusive.
`CCc1c(C)sc(NC(=O)c2ccoc2C)c1C(N)=O` gave RORgamma inh 11%, VP16 counter -22%, DT40 TDP1 no CPT inconclusive, LDHA block -8, IL1B secr inh -56* and TDP1 cell CPT inconclusive.
`COc1cc(C2Oc3ccccc3C=C2[N+](=O)[O-])cc(OC)c1OC` (configuration not stated) gave RORgamma inh inconclusive, VP16 counter 13µM*, DT40 TDP1 no CPT 2.6µM*, LDHA block 3, IL1B secr inh -104* and TDP1 cell CPT 3.3µM*.
`Nc1ccc(C(=O)N/N=C/c2cn(Cc3ccccc3F)c3ccccc23)cc1` gave RORgamma inh 14µM*, VP16 counter inconclusive, DT40 TDP1 no CPT inconclusive, LDHA block -1, IL1B secr inh -67* and TDP1 cell CPT inconclusive.
CS(=O)(=O)Nc1cccc(CNC(=O)CC2CCCCC2)c1 was read as LDHA block 10.
For CCN(CC(=O)Nc1ccccc1C(=O)Nc1ccccc1)Cc1nc2ccccc2c(=O)[nH]1 the results were RORgamma inh 3.5µM*, VP16 counter inconclusive, DT40 TDP1 no CPT -1%, LDHA block -8, IL1B secr inh 57 and TDP1 cell CPT 11%.
CSCCCNC(=S)Nc1cc(F)ccc1C was read as LDHA block -9.
`COc1ccc(NC(=O)c2cccc(N3C(=O)C4C5C=CC(C5)C4C3=O)c2)cc1Cl` (configuration not stated) gave RORgamma inh inconclusive, VP16 counter inconclusive, DT40 TDP1 no CPT 16µM*, LDHA block -3, IL1B secr inh 33 and TDP1 cell CPT 23µM*.
CCC(C)NC(=O)Cn1ncc2ccccc2c1=O (configuration not stated) was read as LDHA block -2.
`OC(CN1CCCCC1)Cn1c2ccc(Cl)cc2c2cc(Cl)ccc21` (configuration not stated) gave RORgamma inh inconclusive, VP16 counter inconclusive, DT40 TDP1 no CPT 15µM*, LDHA block 1 and TDP1 cell CPT inconclusive.
S=c1[nH]nc(Nc2ccccc2Cl)s1 was read as RORgamma inh 7.9µM*, VP16 counter 0%, DT40 TDP1 no CPT 5%, LDHA block -10, IL1B secr inh -1 and TDP1 cell CPT -1%.
For COc1cccc(NC(=O)Nc2c(N3CCCC3)c3ccccc3oc2=O)c1 the results were LDHA block 22.
Screening O=C(Cn1ncc(Cl)c(Cl)c1=O)NC1CCCCC1 returned DT40 TDP1 no CPT 15µM*, LDHA block -1, IL1B secr inh -100* and TDP1 cell CPT 10µM*.
COCCNC(=O)c1cccc(NC(=O)C2=C(C)OCCS2)c1 was read as RORgamma inh -4%, VP16 counter 0%, DT40 TDP1 no CPT -9%, LDHA block -2, IL1B secr inh 0 and TDP1 cell CPT 11%.
For COc1ccccc1-c1cc(C(=O)Nc2c(C)nn(Cc3ccc(C)cc3)c2C)no1 the results were LDHA block -12.
`Cc1cccc(CS(=O)(=O)CC2Nc3ccc(C(=O)NCc4ccccc4)cc3NC2=O)c1` (configuration not stated) gave DT40 TDP1 no CPT 6.5µM*, LDHA block -3 and TDP1 cell CPT 12µM*.
